Data on seven compounds can be found in PubChem BioAssay (NCI).

SMILES strings stand for the structures. This is part of a sample that, as a whole, favours compounds with a hit. Of some 79,000 tested, about 15% had one in any assay. A number with no mark means an inactive call. Activity calls are given as the source filed them. Rule as the data show it: active = growth inhibition above about 70%; inactive = the rest.

The nature of assay [1]: NCI Yeast Anticancer Drug Screen. Data for the rad50 strain (AID 155).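 Also: 0% = growth of vehicle-only cultures of the same strain.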 The conditions noted are these: S. cerevisiae rad50 strain growth inhibition, stronger effect = higher value. An outline of the steps:
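Compounds were tested on a yeast strain with an engineered DNA damage repair alteration; the reported value is growth inhibition normalised to vehicle treatment.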

A short description of assay [2]: NCI Yeast Anticancer Drug Screen. Data for the mec2-1 strain (AID 157). The conditions noted are these: S. cerevisiae mec2-1 strain, stronger effect = higher value. In short, it runs like this: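 Readout is yeast growth inhibition, normalised to vehicle-treated controls, in the mec2-1 strain exposed to compound.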
The nature of assay [3]: NCI Yeast Anticancer Drug Screen. Data for the sgs1 mgt1 strain (AID 161).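 Also: 0% = growth of cultures given vehicle only.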 The settings on record: S. cerevisiae sgs1 mgt1 strain, stronger effect = higher value. In short, it runs like this: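 Percent growth inhibition was derived by comparing compound-exposed mutant yeast with vehicle-exposed cultures. The strain carries alterations in DNA damage repair.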
Assay [4] in a line: NCI Yeast Anticancer Drug Screen. Data for the cln2 rad14 strain (AID 165).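 Also: 0% = growth equal to vehicle treated cultures.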 The conditions noted are these: S. cerevisiae cln2 rad14 strain, stronger effect = higher value. In short, it runs like this:
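Relative to vehicle controls, growth inhibition of compound-treated cln2 rad14 yeast was recorded.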

A short description of assay [5]: NCI Yeast Anticancer Drug Screen. Data for the bub3 strain (AID 167). The conditions noted are these: S. cerevisiae bub3 mutant strain, stronger effect = higher value. In short, it runs like this:
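Growth of a checkpoint-deficient yeast mutant is measured after compound exposure. Values represent inhibition relative to vehicle.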

A short description of assay [6]: NCI Yeast Anticancer Drug Screen. Data for the mlh1 rad18 strain (AID 175). The conditions noted are these: S. cerevisiae mlh1 rad18 strain growth inhibition, stronger effect = higher value. In short, it runs like this: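 Test agents were incubated with a yeast strain of defined genotype (DNA damage repair defect). Inhibition of growth was derived by comparison with vehicle-exposed cultures.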

Where [7] appears, read: at 5.0 µM (retest, dose inferred, filed as 0.5).
Setting [8] is: at 50.0 µM (retest, dose inferred, filed as 5.0).

Consider `COc1ccc(-c2[nH]c(-c3ccc(OC)cc3)c(-c3ccccn3)c2-c2ccccn2)cc1`, for which the growth inhibition in assay [1] (setting [7]) was -4%; in assay [1] (setting [8]), 16%; in assay [1] (at 50.0 µM), 80.7% (active); in assay [2] (setting [7]) it was -16%; in assay [2] (setting [8]), 18%; in assay [2] (at 50.0 µM) it was 91.7% (active). In addition, the growth inhibition in assay [3] (setting [7]) is 0%; in assay [3] (setting [8]) it was 25%; in assay [3] (at 50.0 µM) it was 95.4% (active); in assay [4] (setting [7]) it was 7%; in assay [4] (setting [8]), 27%; in assay [4] (at 50.0 µM), 69.5%. Further, the growth inhibition in assay [5] (setting [7]) is 4%; in assay [5] (setting [8]) it was -7%; in assay [5] (at 50.0 µM) it was 83.5% (active); in assay [6] (setting [7]), -19%; in assay [6] (setting [8]), 11%; in assay [6] (at 50.0 µM), 94.7% (active).
As for `CC(=O)Oc1c(-c2ccccc2)cc([N+](=O)[O-])cc1[N+](=O)[O-]`, the growth inhibition in assay [1] (setting [7]) was 13%; in assay [1] (setting [8]), 93% (active); in assay [1] (at 50.0 µM), 95.8% (active); in assay [2] (setting [7]) it was 19%; in assay [2] (setting [8]) it was 93% (active); in assay [2] (at 50.0 µM) it was 93.5% (active). Moreover, the growth inhibition in assay [3] (setting [7]) was 31%; in assay [3] (setting [8]), 88% (active); in assay [3] (at 50.0 µM) it was 93.6% (active); in assay [4] (setting [7]) it was 17%; in assay [4] (setting [8]), 59%; in assay [4] (at 50.0 µM), 74.4% (active). The growth inhibition is 24% in assay [5] (setting [7]); 65% in assay [5] (setting [8]); 94.5% (active) in assay [5] (at 50.0 µM); 54% in assay [6] (setting [7]); 97% (active) in assay [6] (setting [8]); 91.7% (active) in assay [6] (at 50.0 µM).
For `CC(CO)(CO)Cc1ccccc1`, the growth inhibition is 1% in assay [1] (setting [7]); -6% in assay [1] (setting [8]); 96.5% (active) in assay [1] (at 50.0 µM); -2% in assay [2] (setting [7]); 6% in assay [2] (setting [8]); 97.9% (active) in assay [2] (at 50.0 µM). Further, the growth inhibition in assay [3] (setting [7]) was 0%; in assay [3] (setting [8]), -5%; in assay [3] (at 50.0 µM), 80.5% (active); in assay [4] (setting [7]), -3%; in assay [4] (setting [8]), -4%; in assay [4] (at 50.0 µM) it was 92.3% (active). The growth inhibition was -1% in assay [5] (setting [7]); 1% in assay [5] (setting [8]); 94% (active) in assay [5] (at 50.0 µM); 2% in assay [6] (setting [7]); -3% in assay [6] (setting [8]); 93.2% (active) in assay [6] (at 50.0 µM).
Take `Oc1c(C(O)(c2ccccc2)c2ccc3ccccc3c2O)ccc2ccccc12`: the growth inhibition in assay [1] (setting [7]) is 17%; in assay [1] (setting [8]) it was 81% (active); in assay [1] (at 50.0 µM) it was 84.8% (active); in assay [2] (setting [7]), 3%; in assay [2] (setting [8]), 81% (active); in assay [2] (at 50.0 µM) it was 84.4% (active). Further, the growth inhibition in assay [3] (setting [7]) was 13%; in assay [3] (setting [8]), 76% (active); in assay [3] (at 50.0 µM), 79.4% (active); in assay [4] (setting [7]), 9%; in assay [4] (setting [8]), 96% (active); in assay [4] (at 50.0 µM) it was 82.5% (active). Also, the growth inhibition in assay [5] (setting [7]) is 21%; in assay [5] (setting [8]) it was 95% (active); in assay [5] (at 50.0 µM), 89.2% (active); in assay [6] (setting [7]), 9%; in assay [6] (setting [8]) it was 85% (active); in assay [6] (at 50.0 µM), 86.9% (active).
As for `O=C(O)CCSc1ncnc2nc[nH]c12`, the growth inhibition in assay [1] (setting [7]) is 3%; in assay [1] (setting [8]), 0%; in assay [1] (at 50.0 µM), -22.9%; in assay [2] (setting [7]), 1%; in assay [2] (setting [8]) it was -18%; in assay [2] (at 50.0 µM) it was -12.8%. The growth inhibition in assay [3] (setting [7]) was 0%; in assay [3] (setting [8]) it was -24%; in assay [3] (at 50.0 µM), -30.5%; in assay [4] (setting [7]), -25%; in assay [4] (setting [8]), -97%; in assay [4] (at 50.0 µM), 27.4%. Moreover, the growth inhibition in assay [5] (setting [7]) was -10%; in assay [5] (setting [8]), -7%; in assay [5] (at 50.0 µM) it was -18.8%; in assay [6] (setting [7]) it was -7%; in assay [6] (setting [8]), -1%; in assay [6] (at 50.0 µM) it was -13.9%.
Consider `C[n+]1c(/C=C\c2ccccc2)sc2ccccc21`, for which the growth inhibition is 23% in assay [1] (setting [7]); 89% (active) in assay [1] (setting [8]); 82.8% (active) in assay [1] (at 50.0 µM); 21% in assay [2] (setting [7]); 90% (active) in assay [2] (setting [8]); 82.3% (active) in assay [2] (at 50.0 µM). For the same compound, the growth inhibition in assay [3] (setting [7]) is 33%; in assay [3] (setting [8]), 93% (active); in assay [3] (at 50.0 µM) it was 88.7% (active); in assay [4] (setting [7]), 19%; in assay [4] (setting [8]) it was 83% (active); in assay [4] (at 50.0 µM) it was 74.8% (active). Besides, the growth inhibition in assay [5] (setting [7]) is 7%; in assay [5] (setting [8]) it was 86% (active); in assay [5] (at 50.0 µM), 76.9% (active); in assay [6] (setting [7]), 15%; in assay [6] (setting [8]), 81% (active); in assay [6] (at 50.0 µM) it was 87% (active).
With `O=C1CN(c2cccc(Cl)c2)C(=O)CN1/N=C/c1ccc[nH]1`, the growth inhibition is 4% in assay [1] (setting [7]); -3% in assay [1] (setting [8]); 98.4% (active) in assay [1] (at 50.0 µM); 7% in assay [2] (setting [7]); 0% in assay [2] (setting [8]); 99.2% (active) in assay [2] (at 50.0 µM). The growth inhibition in assay [3] (setting [7]) was 10%; in assay [3] (setting [8]), 0%; in assay [3] (at 50.0 µM), 98.7% (active); in assay [4] (setting [7]), 2%; in assay [4] (setting [8]), -3%; in assay [4] (at 50.0 µM), 97.9% (active). The growth inhibition is 1% in assay [5] (setting [7]); -3% in assay [5] (setting [8]); 98.3% (active) in assay [5] (at 50.0 µM); -3% in assay [6] (setting [7]); -5% in assay [6] (setting [8]); 99% (active) in assay [6] (at 50.0 µM).
